{
  "source": "paper PMC4336329",
  "about": "(PLoS ONE, 2015)",
  "note": "About 14,000 (4.5%) of roughly 310,000 compounds showed an effect of 50% or more. The effect is printed as a negative number. The sample as a whole holds a higher share of strong results than the screen did.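 Further: peak tail current of the secondary pulse compared with the same well before compound.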",
  "data": [
    {"biological_target": "human ether-à-go-go-related gene (hERG) potassium channel (human, UniProt Q12809)", "sequence (Q12809 whole entry, looked up)": "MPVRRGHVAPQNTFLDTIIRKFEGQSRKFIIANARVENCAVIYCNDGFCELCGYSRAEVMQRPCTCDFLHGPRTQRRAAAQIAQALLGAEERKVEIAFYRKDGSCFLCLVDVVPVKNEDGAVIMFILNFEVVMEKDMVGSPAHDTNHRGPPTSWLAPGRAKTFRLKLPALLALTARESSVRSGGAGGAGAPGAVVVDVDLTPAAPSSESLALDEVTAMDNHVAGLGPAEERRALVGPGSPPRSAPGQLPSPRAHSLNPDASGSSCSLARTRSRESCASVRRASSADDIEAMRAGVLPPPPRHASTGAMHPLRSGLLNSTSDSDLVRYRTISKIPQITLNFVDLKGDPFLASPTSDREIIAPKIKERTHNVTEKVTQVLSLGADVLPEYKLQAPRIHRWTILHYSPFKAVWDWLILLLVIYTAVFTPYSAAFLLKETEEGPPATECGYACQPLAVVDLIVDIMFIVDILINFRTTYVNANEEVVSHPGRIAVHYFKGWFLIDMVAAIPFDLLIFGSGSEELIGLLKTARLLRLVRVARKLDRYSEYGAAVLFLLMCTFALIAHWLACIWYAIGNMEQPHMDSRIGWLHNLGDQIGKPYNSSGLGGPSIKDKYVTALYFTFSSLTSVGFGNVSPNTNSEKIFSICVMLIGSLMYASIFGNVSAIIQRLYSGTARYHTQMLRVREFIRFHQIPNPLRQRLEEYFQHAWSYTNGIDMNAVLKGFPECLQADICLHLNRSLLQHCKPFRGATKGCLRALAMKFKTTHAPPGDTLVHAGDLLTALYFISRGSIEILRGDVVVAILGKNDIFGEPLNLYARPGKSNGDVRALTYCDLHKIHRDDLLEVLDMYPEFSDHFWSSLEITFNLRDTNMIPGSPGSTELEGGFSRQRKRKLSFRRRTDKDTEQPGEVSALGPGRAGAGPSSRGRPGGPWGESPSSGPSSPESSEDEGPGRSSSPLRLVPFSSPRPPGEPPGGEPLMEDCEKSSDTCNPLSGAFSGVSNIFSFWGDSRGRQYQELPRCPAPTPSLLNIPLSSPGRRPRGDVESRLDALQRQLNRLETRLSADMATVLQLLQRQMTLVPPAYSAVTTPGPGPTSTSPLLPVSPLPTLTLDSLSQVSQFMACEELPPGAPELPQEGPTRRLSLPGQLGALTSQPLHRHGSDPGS", "test": "primary screen, population patch clamp on CHO cells stably expressing hERG; higher = less effect of the substance", "units": {"hERG current change (%, negative = inhibition) at 10uM": "%"}, "values": [
      {"smiles": "Cc1ccccc1N1CCN(CCC(=O)Nc2ccc(F)cc2)CC1", "hERG current change (%, negative = inhibition) at 10uM": -67.5},
      {"smiles": "CCN(c1ccccc1)S(=O)(=O)c1ccc(Oc2ccc(-n3ccnc3)cc2)nc1", "hERG current change (%, negative = inhibition) at 10uM": -77.4},
      {"smiles": "CC(=O)N(C)C1=C(O)c2ccccc2C(=O)C1=O", "hERG current change (%, negative = inhibition) at 10uM": 22.3},
      {"smiles": "CCCCCOC(=O)c1ccccc1C(=O)O", "hERG current change (%, negative = inhibition) at 10uM": 16.1},
      {"smiles": "CCCCOc1ccccc1P(=O)(O)CP(=O)(c1ccccc1)c1ccccc1", "hERG current change (%, negative = inhibition) at 10uM": -3.64},
      {"smiles": "CC(OC(=O)c1cccs1)C(=O)NCc1ccc2c(c1)OCO2", "note": "(stereo not shown)", "hERG current change (%, negative = inhibition) at 10uM": 15.4},
      {"smiles": "COCCNC(=O)CCc1nc2cccnc2n1Cc1ccc(OC)cc1", "hERG current change (%, negative = inhibition) at 10uM": 8.65},
      {"smiles": "CC1(C)CC(=O)C2=C(C1)NC(=O)NC2c1ccc(Cl)cc1", "note": "(stereo not shown)", "hERG current change (%, negative = inhibition) at 10uM": 17.3},
      {"smiles": "COCOc1ccc(C=O)c(O)c1", "hERG current change (%, negative = inhibition) at 10uM": 7.21},
      {"smiles": "O=C(N/C(=C\\c1cccc([N+](=O)[O-])c1)C(=O)N1CCOCC1)c1ccco1", "hERG current change (%, negative = inhibition) at 10uM": 14.9},
      {"smiles": "CCCCCCNC(=O)N[C@H](Cc1ccc(O)cc1)C(=O)NCCC[C@H]1CN2C(=NC[C@H]2CCC)N1CC1CCC1", "hERG current change (%, negative = inhibition) at 10uM": 9.27},
      {"smiles": "O=C1/C(=C/c2cccnc2)CC/C1=C\\c1cccnc1", "hERG current change (%, negative = inhibition) at 10uM": -24.5},
      {"smiles": "CC1CCN(CCCCOc2ccc(Cl)cc2)CC1.O=C(O)C(=O)O", "hERG current change (%, negative = inhibition) at 10uM": -71.7},
      {"smiles": "COc1ccc(C(=O)N2CCC(n3c(C)nc4cc(F)ccc43)CC2)cc1", "hERG current change (%, negative = inhibition) at 10uM": -73.4},
      {"smiles": "O=c1oc2cc(Br)ccc2n1Cc1ccccc1", "hERG current change (%, negative = inhibition) at 10uM": 18.6},
      {"smiles": "CCOc1ccc(C(=O)Nc2ccc(CN3CCOCC3)cc2)cc1Br", "hERG current change (%, negative = inhibition) at 10uM": -46.6},
      {"smiles": "CCNC(=O)CCn1nc(-c2ccc(Cl)cc2)c2ccccc2c1=O", "hERG current change (%, negative = inhibition) at 10uM": -29},
      {"smiles": "CC(NC(=O)c1cc([N+](=O)[O-])cc([N+](=O)[O-])c1)C1CC2CCC1C2", "note": "(stereo not shown)", "hERG current change (%, negative = inhibition) at 10uM": -7.55},
      {"smiles": "Cc1nn(CCCC(=O)N2CCN(c3ccc(F)cc3)CC2)c(C)c1[N+](=O)[O-]", "hERG current change (%, negative = inhibition) at 10uM": -62.1},
      {"smiles": "O=C(NC(=O)c1cccc(F)c1)OC[C@@H]1CCCN2CCCC[C@H]12", "hERG current change (%, negative = inhibition) at 10uM": -36.7},
      {"smiles": "CC(=O)c1ccc(N2CCCC2)c(F)c1", "hERG current change (%, negative = inhibition) at 10uM": 1.88},
      {"smiles": "CCN(CC(=O)Nc1ccc2c(c1)OCCO2)Cc1cc(=O)n2ccsc2n1", "hERG current change (%, negative = inhibition) at 10uM": 3.88},
      {"smiles": "O=C1c2ccccc2C(=O)C1(CO)c1ccccc1", "hERG current change (%, negative = inhibition) at 10uM": 27.7},
      {"smiles": "CSc1ccccc1C(=O)N1CCOCC1", "hERG current change (%, negative = inhibition) at 10uM": 20},
      {"smiles": "CCOc1ccc(C(=O)Nc2ccc(CN3CCOCC3)cc2)cc1Cl", "hERG current change (%, negative = inhibition) at 10uM": -56},
      {"smiles": "COCc1ccc(C(=O)N2CCCC(N(C)CCc3ccc(OC)c(OC)c3)C2)s1", "note": "(stereo not shown)", "hERG current change (%, negative = inhibition) at 10uM": -62.4},
      {"smiles": "O=C(COC(=O)c1c2c(nc3ccccc13)CCCC2)Nc1ccc2c(c1)OCO2", "hERG current change (%, negative = inhibition) at 10uM": 3.1},
      {"smiles": "COc1ccc(-c2nnc(SCc3nnc(-c4ccc(Cl)cc4)o3)n2-c2ccccc2)cc1", "hERG current change (%, negative = inhibition) at 10uM": -56},
      {"smiles": "COc1ccc(S(=O)(=O)Nc2nc3c(s2)C(=O)CC(C)(C)C3)cc1", "hERG current change (%, negative = inhibition) at 10uM": -10.3},
      {"smiles": "Cc1ccc(-n2c(-c3ccccc3)n[nH]c2=S)c(C)c1", "hERG current change (%, negative = inhibition) at 10uM": 7.9},
      {"smiles": "O=C1c2ccccc2C(Nc2ccc3c(c2)OCCO3)N1Cc1ccccc1", "note": "(stereo not shown)", "hERG current change (%, negative = inhibition) at 10uM": -18.2},
      {"smiles": "COc1ccc(N(CC(=O)NCc2ccccc2Cl)S(=O)(=O)c2c(C)n[nH]c2C)cc1", "hERG current change (%, negative = inhibition) at 10uM": 2.87},
      {"smiles": "CN(C(=O)c1ccccc1C(=O)OCC(=O)Nc1ccc(S(N)(=O)=O)cc1)c1ccccc1", "hERG current change (%, negative = inhibition) at 10uM": -5.32},
      {"smiles": "COc1cccc(CNS(=O)(=O)c2cc(-c3cc(C)no3)ccc2C(C)C)c1", "hERG current change (%, negative = inhibition) at 10uM": -7.33},
      {"smiles": "CCc1ccc(C(=O)c2cnc3ccc(OC)cc3c2N2CCN(CC)CC2)cc1", "hERG current change (%, negative = inhibition) at 10uM": -67.7},
      {"smiles": "O=C(CN1CCOCC1)NCc1ccccc1", "hERG current change (%, negative = inhibition) at 10uM": 17.4},
      {"smiles": "Cc1ccc(NC(=O)C(c2ccccc2)N2CCN(CC(=O)N3CCOCC3)CC2)cc1", "note": "(stereo not shown)", "hERG current change (%, negative = inhibition) at 10uM": -43},
      {"smiles": "CCOC(=O)C1CCCN(c2nnnn2-c2ccccc2)C1", "note": "(stereo not shown)", "hERG current change (%, negative = inhibition) at 10uM": -5.57},
      {"smiles": "Cc1ccc(C(=O)NCCc2cccs2)cc1", "hERG current change (%, negative = inhibition) at 10uM": 7.84},
      {"smiles": "Clc1ccccc1OCCCCN1CCCC1", "hERG current change (%, negative = inhibition) at 10uM": -29.6},
      {"smiles": "Cc1ccc2nc(C)cc(Nc3ccc([N+](=O)[O-])cc3)c2c1", "hERG current change (%, negative = inhibition) at 10uM": -14.4},
      {"smiles": "Cc1cnn(Cc2cccnc2)c1N", "hERG current change (%, negative = inhibition) at 10uM": 8.46},
      {"smiles": "O=C(Cc1ccccc1)N[C@H](c1ccccc1)P(=O)(O)CO", "hERG current change (%, negative = inhibition) at 10uM": 8.47},
      {"smiles": "CCC(=O)Nc1ccccc1C(=O)OCc1ccc(C(=O)c2ccccc2)cc1", "hERG current change (%, negative = inhibition) at 10uM": -16.1},
      {"smiles": "COc1ccc(Cc2noc(CN3CCC(c4ccncc4)CC3)n2)cc1OC", "hERG current change (%, negative = inhibition) at 10uM": -20},
      {"smiles": "COc1ccc2nc(NC(=O)C(NS(=O)(=O)c3cccc4nsnc34)C(C)C)sc2c1", "note": "(stereo not shown)", "hERG current change (%, negative = inhibition) at 10uM": 10.4},
      {"smiles": "O=C(CSc1nc2ccccc2c(=O)n1CCCO)NCc1ccccc1", "hERG current change (%, negative = inhibition) at 10uM": -41.5},
      {"smiles": "CCOC(=O)CSC1=C(C#N)C(c2ccc(C)cc2)C(C(=O)OC)C(=O)N1", "note": "(stereo not shown)", "hERG current change (%, negative = inhibition) at 10uM": -4.56},
      {"smiles": "COc1ccccc1-c1nn(-c2ccccc2)cc1C(=O)N1CCN(C(=O)c2ccco2)CC1", "hERG current change (%, negative = inhibition) at 10uM": -36},
      {"smiles": "CSCCC(NC(=O)c1ccc(Cl)cc1)C(=O)OCC(=O)N1CCCC1=O", "note": "(stereo not shown)", "hERG current change (%, negative = inhibition) at 10uM": -2.69},
      {"smiles": "Cc1ccc2sc(N(CCCN(C)C)C(=O)c3ccc(S(=O)(=O)N4CCOCC4)cc3)nc2c1C.Cl", "hERG current change (%, negative = inhibition) at 10uM": -35.9},
      {"smiles": "Cc1cn(-c2ccc(Br)cc2)[nH]c1=O", "hERG current change (%, negative = inhibition) at 10uM": 8.3},
      {"smiles": "CSc1ccc(CN2CCC(n3nccc3NC(=O)C3CCOC3)CC2)cc1", "note": "(stereo not shown)", "hERG current change (%, negative = inhibition) at 10uM": -67.8},
      {"smiles": "Cc1ccc(N2C(=O)C(CN3CCCC3)C2c2ccccc2)cc1", "note": "(stereo not shown)", "hERG current change (%, negative = inhibition) at 10uM": -78.5},
      {"smiles": "CC(Oc1ccccc1)C(=O)Nc1c2c(nn1-c1ccccc1)CS(=O)(=O)C2", "note": "(stereo not shown)", "hERG current change (%, negative = inhibition) at 10uM": 18.2},
      {"smiles": "O=C(CCn1nnc2ccccc21)N1CCC(O)(c2cccc(F)c2)CC1", "hERG current change (%, negative = inhibition) at 10uM": 4.12},
      {"smiles": "Cc1nc(=O)c(-c2ccccc2)c(C)n1-c1ccc(O)cc1", "hERG current change (%, negative = inhibition) at 10uM": 9.6},
      {"smiles": "S=c1[nH]nc(Nc2cccc3ccccc23)s1", "hERG current change (%, negative = inhibition) at 10uM": 16.3}
    ]}
  ]
}
